Assay results from PubChem BioAssay AID624351 (Southern Research Specialized Biocontainment Screening …, 2012).
Screen size: about 2,400 compounds; about 1,400 (58%) were called active.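 How the source made its calls: active means inhibition of 30% or more at any tested dose; inconclusive means primary hits over the limit that were never retested; inactive means the rest.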 The set was probably picked from earlier hits. Some of the results follow.

Experiment: ADP Hunter readout inhibition without MgcRacGAP – biochemical, coupled enzyme counter-screen, artefact control for MgcRacGAP inhibitor project, dose response (AID 624351);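 further: signal is the ADP detection kit reading of free GDP without any GAP enzyme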
Details: fluorescence, no MgcRacGAP; series mostly up to 80 µM
In the case of `CCOc1cc(/C=N/NC(=O)C2CCCC2)ccc1O`, the IC50 is reported as 51.3 µM (active). In the case of `C=CCOC(=O)c1cc(-c2ccc(/C=C3\C(=O)NC(=O)C(C#N)=C3C)o2)ccc1Cl`, the IC50 is reported as “inactive”. In the case of `O=C(Cc1coc2cc(O)ccc12)NNC(=O)c1cccs1`, the IC50 is reported as 33.8 µM (active). For `COc1cc(/C=N/NC(=O)CCC(=O)Nc2ccc(F)cc2)ccc1O`, the IC50 was 36.4 µM (active). In the case of `COc1cc(/C=N/n2c(-c3cc(C)[nH]n3)n[nH]c2=S)cc(OC)c1O`, the IC50 is reported as 55.6 µM (active). In the case of `COc1cc(/C=N/NC(=O)CCc2ccccc2)ccc1O`, the IC50 is reported as 29.9 µM (active). For `COC(C(=O)N/N=C(\C)CC(=O)Nc1ccc(N(C)C)cc1)c1ccccc1` (configuration not stated), the IC50 was 47.7 µM (active). With `COc1ccc2[nH]c3c(C)c4ccncc4c(C)c3c2c1` the IC50 was “inactive”. In the case of `Nc1ccccc1Nc1cccc(C(F)(F)F)c1`, the IC50 is reported as 78.3 µM (active). For `Cc1ccc(C(C)C)c(OCCCCN2CCNCC2)c1`, the IC50 was “inactive”. With `Nc1sc(-c2ccccc2)c(Cc2ccccc2)c1C(=O)O` the IC50 was 70.5 µM (active). In the case of `O=C1C2C3C=CC(CC3)C2C(=O)N1/N=C/c1ccc(O)c(O)c1` (configuration not stated), the IC50 is reported as 64.1 µM (active). For `COc1cc(/C=C/C(=O)OCC(=O)NCCC2=CCCCC2)ccc1O`, the IC50 was 51.8 µM (active). For `C[C@H]1CCC/C=C/[C@@H]2C[C@H](O)C[C@H]2[C@H](O)[C@H](S(=O)c2ccc(O)cc2)CC(=O)O1` (some centres not stated), the IC50 was “inactive”. With `Cc1c(N=C2NC(=O)/C(=C/c3ccc(O)cc3)S2)c(=O)n(-c2ccccc2)n1C` the IC50 was 72 µM (active). For `O=C(N/N=C/c1ccc(O)cc1)c1csc2c1CCCC2`, the IC50 was 40.6 µM (active). For `c1cc2c(cc1CNc1ccc(N3CCOCC3)cc1)OCO2`, the IC50 was 4.31 µM (active). For `COc1ccc(Br)cc1CN1CCN(Cc2c[nH]c3ccccc23)CC1`, the IC50 was “inactive”. For `C#CCOCCOCCOCCNc1nc(N2CCN(C(=O)[C@H](CCCCN)n3cc(CN)nn3)CC2)nc(N2CCN(C(=O)[C@H](CCC(=O)O)n3cc([C@@H](N)CCCCN)nn3)CC2)n1`, the IC50 was “inactive”. For `COc1ccc(CN2CCN(c3ccccn3)CC2)c(OC)c1C`, the IC50 was “inactive”. With `CCOC(=O)N/N=C/c1ccc(N2CCOCC2)s1` the IC50 was 53 µM (active). With `Brc1ccc(OCCCN2CCOCC2)cc1` the IC50 was “inactive”. With `CC1CC(C)CN(C2CCN(Cc3cccnc3)CC2)C1` (configuration not stated) the IC50 was “inactive”. In the case of `O=C(NCc1ccco1)c1sc(=S)n2c1[nH]c(=O)c1ccccc12`, the IC50 is reported as “inactive”. With `CC(NCc1ccc(S(N)(=O)=O)cc1)C(=O)N1c2ccccc2CC1C` (configuration not stated) the IC50 was “inactive”. With `O=C(c1ccccc1F)N1CCN(Cc2ccccc2F)CC1` the IC50 was “inactive”. For `Cc1ccc(N2C(S)=C(C#N)C(=O)NC2c2ccco2)cc1` (configuration not stated), the IC50 was “inactive”. For `Cc1ccc(/C=C2/C(=O)ON=C2c2ccccc2)o1`, the IC50 was “inactive”. For `COc1cc(/C=N/NC(=O)c2ccc(-n3cccc3)cc2)ccc1O`, the IC50 was 22.3 µM (active). For `CCN(Cc1ccccc1)C(c1ccc(C)cc1)c1nnnn1C(C)(C)CC` (configuration not stated), the IC50 was “inactive”. With `O=C1CCCCC/C1=N/Nc1ccc(OCc2ccccc2)cc1` the IC50 was “inactive”. In the case of `Cc1ccc(-c2csc3n[nH]c(=S)n23)cc1`, the IC50 is reported as 61.8 µM (active). With `COc1cc(-c2nc3cnccn3c2Nc2c(C)cccc2C)ccc1O` the IC50 was 52.8 µM (active). With `COc1cc(/C=C/C(=O)OCC(=O)N2CCN(C(=O)c3ccco3)CC2)ccc1O` the IC50 was 33.8 µM (active). For `O=C(Nc1ccccc1Cl)/C(Cl)=C(\Cl)S(=O)c1ccccc1` (configuration not stated), the IC50 was “inactive”. For `Oc1ccc(/C=N/Nc2nc(N3CCCC3)nc(N3CCCC3)n2)cc1O`, the IC50 was 48.3 µM (active). For `COC(=O)C(C(=O)OC)C(C)C(C(=O)OC)C(=O)OC`, the IC50 was “inactive”. For `COCCCNC1=C(C#N)C(=O)NC(c2cccs2)S1` (configuration not stated), the IC50 was “inactive”. For `Cn1cccc1/C=C1\SC(=Nc2ccc(O)cc2)NC1=O`, the IC50 was 62.7 µM (active). In the case of `COc1ccc(Br)cc1CN1CCC(N2CCCC2)CC1`, the IC50 is reported as “inactive”. For `COc1cc(/C=C2/C(=O)NN(c3ccc(Cl)cc3)C2=O)cc(Br)c1O`, the IC50 was “inactive”. In the case of `Cc1ccc(-n2sc3cc(F)ccc3c2=O)c(C)c1`, the IC50 is reported as “inactive”. With `CC1CCC/C(=C\c2ccc(O)cc2)C1=O` (configuration not stated) the IC50 was 22.3 µM (active). With `Cc1cc(/C=N/Nc2ccc([N+](=O)[O-])cn2)c(C)n1-c1ccc(C(=O)O)cc1` the IC50 was “inactive”. For `CCOC(=O)C1=C(C)NC(=O)CC1c1cc2c(cc1[N+](=O)[O-])OCO2` (configuration not stated), the IC50 was 64.2 µM (active). In the case of `CCOc1ccc(CN2CCN(Cc3c[nH]c4ccccc34)CC2)cc1`, the IC50 is reported as “inactive”. For `N#C/C(=C\c1ccc(N2CCOCC2)o1)c1nc2ccccc2[nH]1`, the IC50 was 13.5 µM (active). In the case of `CCN(CC)c1ccc(N=Cc2ccccc2[N+](=O)[O-])cc1`, the IC50 is reported as 27.2 µM (active). In the case of `Oc1ccc(-c2csc(Nc3ccccn3)n2)c(O)c1`, the IC50 is reported as 63.3 µM (active). For `CC(C)=NNc1cc([N+](=O)[O-])cc2c1C(=O)N(C)S2=O` (configuration not stated), the IC50 was “inactive”. With `Clc1cccc(-c2ccc(C=Nc3ccc(N4CCOCC4)cc3)o2)c1Cl` the IC50 was 14.8 µM (active). With `CC1CCC/C(=C\Nc2ccc(O)cc2)C1=O` (configuration not stated) the IC50 was 31.8 µM (active). For `COc1cc(/C=N/NC(=O)NC23CC4CC(CC(C4)C2)C3)ccc1O`, the IC50 was 56.2 µM (active). For `CCCS(=O)(=O)N1CCN(Cc2ccco2)CC1`, the IC50 was “inactive”. In the case of `COc1ccccc1N1CCN(/N=C/c2ccc(O)cc2O)CC1`, the IC50 is reported as 70.9 µM (active). With `Cc1cccn2c(CNC3CCCc4ccccc43)c(C(=O)N3CCCCC3)nc12` (configuration not stated) the IC50 was “inactive”. For `CCc1ccc2nc3sc(C(=O)O)cc3cc2c1`, the IC50 was “inactive”. With `COc1cc(CNc2ccc3[nH]c(=O)[nH]c3c2)ccc1OCc1c(F)cccc1Cl` the IC50 was “inactive”. With `Cc1ccc(N2CC(C(=O)Nc3ccc(N(C)C)cc3)CC2=O)cc1C` (configuration not stated) the IC50 was 62.4 µM (active). With `C/C=C/c1ccc(OCCCCN(C)Cc2ccccc2)c(OC)c1` the IC50 was “inactive”. With `Nc1ccc(O)c([N+](=O)[O-])c1` the IC50 was 43.9 µM (active). With `CC(CN1CCN(Cc2ccccc2)CC1)c1ccccc1` (configuration not stated) the IC50 was “inactive”. With `CCOC(=O)C1CCN(Cc2cccc(Oc3ccccc3)c2)CC1` the IC50 was “inactive”. For `CCCC(=Nc1ccc(N)cc1)C1=C(O)C(C(=O)OC)C(C)(C)CC1=O` (configuration not stated), the IC50 was 14.8 µM (active). For `CCOc1cc(/C=N/NC(=O)CCCC(=O)NC2CCCCC2)ccc1O`, the IC50 was 62.2 µM (active). In the case of `COc1ccc2nc(C)cc(SCC(=O)N/N=C/c3ccc(O)c(O)c3)c2c1`, the IC50 is reported as 28 µM (active). For `CCOc1cc(/C=N/NC(=O)C(OC)c2ccccc2)ccc1O` (configuration not stated), the IC50 was 58.2 µM (active). In the case of `COc1cc(N)c2ncccc2c1SC`, the IC50 is reported as 51.2 µM (active). For `O=C1SC(c2ccccc2)=C/C1=C\N1CCCCC1`, the IC50 was 51 µM (active). For `O=C1CCCC/C1=C\Nc1ccc(O)cc1`, the IC50 was 13.3 µM (active). For `CCOC(=O)c1c(C)[nH]c(C(=O)CN2CCN(CC)CC2)c1C`, the IC50 was “inactive”. In the case of `CCn1c(=S)[nH]c2c(=O)n(C)c(=O)n(C)c21`, the IC50 is reported as 18.9 µM (active). For `COc1cc(/C(C)=N/NC(=O)C(O)(c2ccccc2)c2ccccc2)ccc1O`, the IC50 was 79.7 µM (active). For `Oc1ccc(/C=N/Nc2cc(N3CCOCC3)nc(N3CCOCC3)n2)cc1`, the IC50 was 49.2 µM (active). In the case of `COc1ccc(N2CCC(CNC(=S)Nc3cc(C)cc(C)c3)C2)cc1` (configuration not stated), the IC50 is reported as “inactive”. For `COc1cc(/C=C/C(=O)OCC(=O)NC(=O)NC(C)(C)C)ccc1O`, the IC50 was 62.6 µM (active). With `Cc1ccc2nc(/C(C#N)=C/c3ccc(O)c(O)c3)[nH]c2c1` the IC50 was 26.8 µM (active). For `CC(=O)Nc1ccc(S(=O)(=O)Nc2ccc(Nc3ccccc3)cc2)cc1`, the IC50 was 80.7 µM (active). In the case of `CCN(CC)S(=O)(=O)c1ccc(C)c(NC(=O)CN2CCN(C)CC2)c1`, the IC50 is reported as “inactive”. For `COc1ccc(CN2CCN(Cc3c[nH]c4ccccc34)CC2)c(OC)c1`, the IC50 was “inactive”. In the case of `Nc1ccc2nc(CCCCc3nc4ccccc4[nH]3)[nH]c2c1`, the IC50 is reported as 59.4 µM (active). With `CC1=NN(c2ccccc2)C(=O)C1/C=C1\NC(=S)NC1=O` (configuration not stated) the IC50 was “inactive”. With `COC(=O)c1ccc2c(c1)C(C)(C)C(/C=C/c1ccc(O)cc1)=[N+]2C` the IC50 was “inactive”. In the case of `Nc1cc(Cc2ccccc2)ccc1O`, the IC50 is reported as 24.1 µM (active). With `O=C(CSc1ccc2ccccc2n1)N/N=C/c1ccc(O)cc1` the IC50 was 73.6 µM (active). With `CCN(CC)CCCNCC(=O)Nc1ccc2c(c1)CCC2` the IC50 was “inactive”. In the case of `O=C1NC(=S)NC1=Cc1ccc(O)cc1`, the IC50 is reported as 10.2 µM (active). With `COc1cc(/C=C2/C(=O)ON=C2c2ccccc2)ccc1O` the IC50 was “inactive”. With `CC(NS(=O)(=O)c1ccc(Cl)cc1)C(=O)OCC(=O)Nc1ccc(N(C)C)cc1` (configuration not stated) the IC50 was 70.6 µM (active). For `COc1ccc(/C=N/N=C2/NC(=O)C(CC(=O)O)S2)cc1OCc1ccc(Cl)cc1Cl` (configuration not stated), the IC50 was “inactive”. For `CC(=O)N(C1=C(Cl)C(=O)c2ccccc2C1=O)c1ccc(C(=O)O)cc1`, the IC50 was “inactive”. With `Cc1cc(NC(=O)CN2CCC(C)CC2)no1` the IC50 was “inactive”. In the case of `CCN(CC)CCOCCOc1ccc(Cl)c2ccccc12`, the IC50 is reported as “inactive”. For `COc1cc(/C=N/NC(=O)CC(=O)NC2CCCCC2)ccc1O`, the IC50 was 55.1 µM (active). For `Nc1ccc(N2CCN(c3ccccc3)CC2)c(F)c1`, the IC50 was 37.9 µM (active). With `CCOc1ccc(CN2CCN(S(=O)(=O)c3ccc(NC(C)=O)cc3)CC2)cc1` the IC50 was “inactive”. With `COc1cc(/C=N/n2c(C3CCCCC3)n[nH]c2=S)ccc1O` the IC50 was 51.8 µM (active). With `CCN(Cc1ccccc1)c1ccc(/C=N/N2CCOCC2)cc1` the IC50 was 57.8 µM (active). With `N#CC1=C(S)N(c2ccccc2)C(c2ccc(-c3ccccc3Cl)o2)NC1=O` (configuration not stated) the IC50 was “inactive”. For `CC(=O)Nc1ccc(OC(=O)Cc2ccc(Cl)cc2)cc1`, the IC50 was “inactive”. With `O=C(COC(=O)c1ccccc1)Nc1ncc([N+](=O)[O-])s1` the IC50 was “inactive”. For `Nc1ccc2nc(-c3ccc(Cl)cc3)[nH]c2c1`, the IC50 was 67.3 µM (active).
